The results in this text go back to PubChem BioAssay (Tox21).

Test [1] in a line: Nuclear factor erythroid 2-related factor 2/antioxidant responsive element (Nrf2/ARE) small molecule agonists: qHTS cell viability counter screen in human keratinocytes (AID 1919968; active = well fitted curve in the direction sought with a large enough effect in the repeat runs; an effect the other way counts as inactive or inconclusive; note: nearly all actives have a fitted effect of over 55% in size; note: potency is the fitted concentration of half-maximal effect). In a few lines: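 Cytotoxicity was multiplexed with the Nrf2/ARE luciferase assay in the same wells. Stably transfected HaCaT keratinocytes were treated with test compounds for 23 h at 37 C. Cell viability was then measured by CellTiter-Fluor fluorescence.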

Test [2] is described as follows: Nuclear factor erythroid 2-related factor 2/antioxidant responsive element (Nrf2/ARE) small molecule agonists: luciferase reporter gene qHTS assay in human keratinocytes (AID 1919969). Note: nearly all actives have a fitted effect of over 35% in size. Note: potency is the fitted concentration of half-maximal effect. In general terms: In a reporter assay the amount or activity of a reporter protein is the signal.
Test [3] is described as follows: G protein-coupled receptor (GPCR) small molecule agonists, calcium flux assay: HEK293 wild type cell line counter screen (AID 1920065). A digest of the protocol:
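Seed cells, incubate 18 h (37 C, 5% CO2); add calcium dye, 1 h at 37 C; pin-transfer compounds, ATP control or DMSO; read fluorescence 480/540 nm each second for 3 min.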
On the technique in general: Calcium flux is commonly read through the fluorescence of an indicator in the cells.

The nature of test [4]: p53 small molecule agonists, cell-based qHTS assay with human liver microsomes (AID 1963577). Note: potency is the fitted concentration of half-maximal effect. A digest of the protocol:
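Cells carrying a p53-responsive bla reporter were rested 5 h (37 C, 5% CO2) before compound transfer. Human liver microsomes plus NADPH, 0.5 mg/mL final apiece, supplied metabolism during the 16 h 37 C exposure.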
On the technique in general: Quantitative high-throughput screening tests each substance at several concentrations.

Test [5] in a line: p53 small molecule agonists, cell-based qHTS assay with rat liver microsomes (AID 1963578). In a few lines:
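Fluorescence from a beta-lactamase reporter under a p53 response element was measured after cells had been incubated 16 h at 37 C with test compound and rat liver microsomes plus NADPH (0.5 mg/mL final each).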

Test [6] can be described thus: p53 small molecule agonists, cell-based qHTS assay with human liver microsomes: qHTS cell viability counter screen (AID 1963579). Note: nearly all actives have a fitted effect of over 45% in size. In a few lines:
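Seed p53RE-bla cells at 4,000 per well; incubate 5 h at 37 C; add compound, human liver microsomes and NADPH; incubate 16 h at 37 C; add CellTiter-Glo; after 30 min at room temperature, read luminescence.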

The nature of test [7]: p53 small molecule agonists, cell-based qHTS assay with rat liver microsomes: qHTS cell viability counter screen (AID 1963580). Note: nearly all actives have a fitted effect of over 45% in size. In a few lines: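 After the beta-lactamase ratio was read, CellTiter-Glo was added to the same wells and luminescence measured at 30 min; cells had been treated 16 h at 37 C with compounds, rat liver microsomes and NADPH (0.5 mg/mL final each).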

Test [8] can be described thus: p53 small molecule agonists, cell-based qHTS assay: qHTS cell viability counter screen (AID 1963581). Note: nearly all actives have a fitted effect of over 45% in size. A digest of the protocol: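 Viability was counter-screened in parallel with the p53 agonist reporter by measuring intracellular ATP luminescence in the same HCT-116 p53RE-bla wells after 16 h compound treatment at 37 C.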
Test [9] can be described thus: p53 small molecule agonists, cell-based qHTS assay (AID 1963582; active = well fitted activation curve with a large enough effect in the signal ratio in the repeat runs, not every such curve was filed as active; the % refers to the signal ratio). In a few lines: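 Cells carrying a p53-responsive bla reporter are treated with test compounds for 16 h at 37 C; beta-lactamase activity is then detected with LiveBLAzer B/G FRET substrate after 2 h at room temperature.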
In test [10] the target is 5-hydroxytryptamine receptor 2A (Homo sapiens) (UniProt P28223). The test is described as follows: 5-hydroxytryptamine receptor 2A (HTR2A) small molecule antagonists, cell-based qHTS assay (AID 1963586). Note: nearly all actives have a fitted effect of over 45% in size. In a few lines:
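CHO cells stably expressing human HTR2A were plated for 18 h at 37 C, then loaded with calcium dye for 1 h. Compounds were preincubated 5 min at room temperature before DOI (4 nM solution) was added. Kinetic fluorescence was read for 3 min.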

Test [11] shares this target. The test is described as follows: 5-hydroxytryptamine receptor 2A (HTR2A) small molecule agonists, cell-based qHTS assay (AID 1963587). Note: nearly all actives have a fitted effect of over 30% in size. Note: potency is the fitted concentration of half-maximal effect. A digest of the protocol: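 CHO cells stably expressing human HTR2A, plated 18 h, loaded with calcium dye 1 h at 37 C. Agonist mode: compounds added and intracellular calcium fluorescence recorded kinetically for 2 min at 1 sec intervals.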

The target of test [12] is Muscarinic acetylcholine receptor M1 (Homo sapiens) (UniProt P11229). The test is described as follows: Cholinergic receptor muscarinic 1 (CHRM1) small molecule antagonists, cell-based qHTS assay (AID 1963588). Note: nearly all actives have a fitted effect of over 40% in size. A digest of the protocol:
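Compounds were tested at 15 concentrations in three independent runs. Dye-loaded CHRM1-CHO cells were exposed 5 min at room temperature before stimulation by acetylcholine added at 50nM. Intracellular calcium was read kinetically on FDSS for 3 min.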

Test [13] shares this target. The test is described as follows: Cholinergic receptor muscarinic 1 (CHRM1) small molecule agonists, cell-based qHTS assay (AID 1963589). Note: nearly all actives have a fitted effect of over 35% in size. Note: potency is the fitted concentration of half-maximal effect. In a few lines:
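Cells were plated and incubated 18 h at 37 C/5% CO2, loaded with calcium dye for 1 h at 37 C, then treated with compounds in DMSO. Fluorescence was recorded kinetically at 1 sec intervals.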

Test [14] can be described thus: cAMP Responsive Elements (CRE) small molecule agonists, cell-based qHTS assay (AID 1963590). In a few lines: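 Cells carrying a CRE-driven beta-lactamase reporter (HEK 293T) are seeded, incubated overnight (18 h), and treated with test compounds for 3 h at 37 C; reporter activity is then detected with a FRET substrate after 2 h at room temperature.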
A short description of test [15]: cAMP Responsive Elements (CRE) small molecule antagonists, cell-based qHTS assay (AID 1963591; active = well fitted inhibition curve with a large enough effect in the signal ratio in the repeat runs, not every such curve was filed as active; the % refers to the signal ratio). A digest of the protocol: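 Cells (CRE-bla HEK 293T, DMEM with 10% dialyzed FBS and 25 mM HEPES) are seeded and incubated 18 h. Compounds are added with NKH477 agonist at 0.25 uM final for 3 h, then FRET substrate for 2 h.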
Test [16] addresses Beta-2 adrenergic receptor (Homo sapiens) (UniProt P07550). The test is described as follows: Adrenergic beta2 receptor (ADRB2) small molecule antagonists, cell-based qHTS assay (AID 1963592). Note: series mostly up to about 92 µM; nearly all actives have a fitted effect of over 50% in size. In a few lines: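 Assay format: CHO-ADRB2 cells, 18-20hr seeding at 37C/5% CO2, then compound plus 1nM isoproterenol agonist mix for 0.5hr RT. Homogeneous time-resolved fluorescence cAMP detection after 1hr, expressed as 665/615 nm ratio.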

The target is the same in test [17]. The test is described as follows: Adrenergic beta2 receptor (ADRB2) small molecule agonists, cell-based qHTS assay (AID 1963593).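 Note: CHO cells stably overexpressing human ADRB2.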 A digest of the protocol: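 CHO cells stably over-expressing ADRB2 were plated overnight at 37C, then dosed with compounds plus a stimulation mix containing 100uM IBMX and 25uM Ro-20-1724 for 0.5hr at room temperature. cAMP was measured by HTRF competition, 1hr.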

Test [18] has as its target D(2) dopamine receptor (Homo sapiens) (UniProt P14416). The test is described as follows: Dopamine D2 receptor (DRD2) small molecule agonists, cell-based qHTS assay (AID 1963594). Note: nearly all actives have a fitted effect of over 35% in size. In a few lines: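 HEK293 cells stably expressing human DRD2, pre-treated with PDE inhibitor Ro20-1724 (0.1 mM final) and compound 10 min at room temperature, then stimulated with NKH477 (200nM […]) for 30 min. cAMP read by HTRF (665/620 nm).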

The target is the same in test [19]. The test is described as follows: Dopamine D2 receptor (DRD2) small molecule antagonists, cell-based qHTS assay (AID 1963595; active = well fitted inhibition curve with a large enough effect in the signal ratio in the repeat runs, with a control signal flat; the % refers to the signal ratio; note: potency is the fitted concentration of half-maximal effect). In a few lines: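 HEK293 cells stably expressing DRD2, preincubated with 0.1 mM Ro20-1724 and compounds 10 min, were stimulated with 200 nM NKH477 plus 12 nM quinpirole for 30 min at room temperature; cAMP measured by HTRF (665/620 nm).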

The target in test [20] is KiSS-1 receptor (Homo sapiens) (UniProt Q969F8). The test is described as follows: Human kisspeptin (KISS1R) small molecule agonists, calcium flux assay in KISS1R-HEK293 cells (AID 1920064; active = well fitted curve in the direction sought with a large enough effect in the repeat runs; an effect the other way counts as inactive or inconclusive). In a few lines: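 Agonist activity is monitored as intracellular calcium rise in engineered HEK293 cells carrying human KISS1R. Cells are dye-loaded for 1 h at 37 C before compound addition, and fluorescence is recorded for 3 min.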

Several values for one entry are separate records, joined by “and”; a condition that tells them apart may be missing. Equal entries are not always repeated. Inconclusive results are not listed. Some structures have more than one record in an assay (separate samples or runs), and their calls can disagree. Activity calls are given as the source filed them. Unless noted, calls come from the whole dose curve.

Sequence of D(2) dopamine receptor (Homo sapiens) (P14416 whole entry, looked up): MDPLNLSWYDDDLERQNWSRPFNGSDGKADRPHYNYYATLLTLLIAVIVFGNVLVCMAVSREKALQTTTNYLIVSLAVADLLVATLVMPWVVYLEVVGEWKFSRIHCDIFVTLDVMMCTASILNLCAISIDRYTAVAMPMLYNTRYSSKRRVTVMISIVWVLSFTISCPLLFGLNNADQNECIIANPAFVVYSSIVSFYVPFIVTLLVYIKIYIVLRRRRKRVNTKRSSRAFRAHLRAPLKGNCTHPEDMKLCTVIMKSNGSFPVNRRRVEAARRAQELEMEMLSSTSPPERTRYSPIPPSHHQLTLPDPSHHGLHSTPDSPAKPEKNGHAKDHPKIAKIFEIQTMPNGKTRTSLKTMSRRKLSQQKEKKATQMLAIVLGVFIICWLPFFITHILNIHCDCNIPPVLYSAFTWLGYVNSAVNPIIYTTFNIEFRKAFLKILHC
Sequence of 5-hydroxytryptamine receptor 2A (Homo sapiens) (P28223 whole entry, looked up): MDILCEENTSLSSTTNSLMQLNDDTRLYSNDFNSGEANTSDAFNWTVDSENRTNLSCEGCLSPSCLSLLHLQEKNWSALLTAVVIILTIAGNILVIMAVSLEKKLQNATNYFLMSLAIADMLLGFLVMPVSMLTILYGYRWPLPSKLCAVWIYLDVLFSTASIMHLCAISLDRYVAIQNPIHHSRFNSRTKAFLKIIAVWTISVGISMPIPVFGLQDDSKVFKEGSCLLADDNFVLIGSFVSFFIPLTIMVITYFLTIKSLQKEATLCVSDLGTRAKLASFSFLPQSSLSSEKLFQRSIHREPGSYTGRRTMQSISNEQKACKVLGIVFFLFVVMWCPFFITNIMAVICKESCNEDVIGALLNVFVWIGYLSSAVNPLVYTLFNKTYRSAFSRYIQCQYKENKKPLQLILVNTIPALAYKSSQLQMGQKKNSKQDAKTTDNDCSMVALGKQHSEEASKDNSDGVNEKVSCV
Sequence of KiSS-1 receptor (Homo sapiens) (Q969F8 whole entry, looked up): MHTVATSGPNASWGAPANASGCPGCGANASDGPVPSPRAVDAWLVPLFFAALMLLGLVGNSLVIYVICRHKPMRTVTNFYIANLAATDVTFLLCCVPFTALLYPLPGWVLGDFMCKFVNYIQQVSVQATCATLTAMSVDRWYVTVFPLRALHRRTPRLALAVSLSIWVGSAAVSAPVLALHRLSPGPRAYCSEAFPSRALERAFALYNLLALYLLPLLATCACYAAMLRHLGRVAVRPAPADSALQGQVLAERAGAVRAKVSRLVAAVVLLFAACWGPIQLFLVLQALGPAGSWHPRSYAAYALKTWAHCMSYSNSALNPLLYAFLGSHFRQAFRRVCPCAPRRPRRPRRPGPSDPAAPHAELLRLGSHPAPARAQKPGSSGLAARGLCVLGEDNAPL
Sequence of Beta-2 adrenergic receptor (Homo sapiens) (P07550 whole entry, looked up): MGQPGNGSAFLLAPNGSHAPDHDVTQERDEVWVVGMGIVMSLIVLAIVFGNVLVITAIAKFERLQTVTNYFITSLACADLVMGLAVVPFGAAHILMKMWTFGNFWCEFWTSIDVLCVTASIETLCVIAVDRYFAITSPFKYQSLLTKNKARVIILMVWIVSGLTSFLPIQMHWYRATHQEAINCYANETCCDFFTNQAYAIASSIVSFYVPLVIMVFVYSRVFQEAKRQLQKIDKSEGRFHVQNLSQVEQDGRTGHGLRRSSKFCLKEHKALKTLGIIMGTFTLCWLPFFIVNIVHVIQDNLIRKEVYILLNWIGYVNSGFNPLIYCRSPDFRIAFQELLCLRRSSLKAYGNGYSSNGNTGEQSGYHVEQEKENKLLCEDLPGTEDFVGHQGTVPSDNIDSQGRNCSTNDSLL
Sequence of Muscarinic acetylcholine receptor M1 (Homo sapiens) (P11229 whole entry, looked up): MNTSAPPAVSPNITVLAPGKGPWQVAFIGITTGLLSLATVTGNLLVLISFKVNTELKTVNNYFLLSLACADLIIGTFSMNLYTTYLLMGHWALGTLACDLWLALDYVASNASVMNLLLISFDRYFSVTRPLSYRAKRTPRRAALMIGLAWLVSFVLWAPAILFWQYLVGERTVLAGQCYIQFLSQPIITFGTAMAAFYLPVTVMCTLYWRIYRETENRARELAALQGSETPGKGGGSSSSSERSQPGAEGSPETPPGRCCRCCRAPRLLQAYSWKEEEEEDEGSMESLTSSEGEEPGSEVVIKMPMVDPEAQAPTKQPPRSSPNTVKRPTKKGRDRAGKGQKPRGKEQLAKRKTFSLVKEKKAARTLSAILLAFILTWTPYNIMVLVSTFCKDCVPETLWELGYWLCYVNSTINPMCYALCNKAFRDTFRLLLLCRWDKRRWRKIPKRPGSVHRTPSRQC

Take `COCCl`: the Potency result in test [1], in test [2], in test [3], in test [4], in test [5] and in [6] was “inactive” in each case. Besides, the Potency result in test [7], in test [8], in test [9], in [10], in test [12] and in test [14] was “inactive” in each case. Besides, the Potency result in test [15], in [16], in test [17], in test [18] and in test [19] was “inactive” throughout. The Potency is 22.7 µM (active) and inactive in test [11]; 50.9 µM (active) and inactive in test [13].

Consider `O=C1C2CC=CCC2C(=O)N1SC(Cl)(Cl)Cl` (centres undefined), for which the Potency result in test [1] was “inactive and 26.9 µM (active)”; in test [2], 54.3 µM (active) and 7.57 µM (active); in test [11], 24.1 µM (active); in [13], “inactive and 38.3 µM (active)”; in [19] it was “inactive and 23.9 µM (active)”. Further, the Potency entry in test [4], in [5], in test [6], in [7], in [8] and in [9] was “inactive” in each case. Besides, the Potency entry in test [10], in test [12], in [15], in test [16], in test [17] and in test [18] was “inactive” each time.

`CCCCOC(=O)CCC(=O)OCCCC`: the Potency result in test [1], in test [2], in test [3], in test [4], in test [6] and in test [7] was “inactive” throughout. Also, the Potency entry in test [8], in [9], in test [10], in [11], in test [12] and in test [13] was “inactive” each time. For the same molecule, the Potency entry in [14], in [15], in test [16], in test [18] and in test [19] was “inactive” in each case.

Turning to `CCOC(=S)S`, the Potency in test [1] is 27.3 µM (active) and 18.3 µM (active). Moreover, the Potency result in [20], in test [3], in [4], in test [5], in test [6] and in test [7] was “inactive” each time. For the same molecule, the Potency result in [8], in [9], in test [10], in test [11], in test [12] and in test [13] was “inactive” throughout. For the same molecule, the Potency entry in test [14], in [15], in test [16], in test [18] and in test [19] was “inactive” each time.

As to `O=C(CBr)c1ccc(O)cc1`, the Potency result in test [1], in [20], in test [3], in [4], in test [5] and in test [6] was “inactive” in each case. In addition, the Potency result in test [7], in test [8], in test [9], in [10], in test [11] and in test [13] was “inactive” throughout. The Potency result in test [14], in test [15], in test [16], in test [17], in test [18] and in test [19] was “inactive” each time.

`O=Cc1ccco1`: the Potency result in test [1], in [20], in test [3], in test [4], in [5] and in test [6] was “inactive” throughout. In addition, the Potency entry in test [7], in [8], in [9], in test [10], in [11] and in test [12] was “inactive” each time. The Potency result in test [13], in test [14], in [15], in [16], in test [18] and in test [19] was “inactive” in each case.

As to `COP(=S)(OC)SCn1nnc2ccccc2c1=O`, the Potency result in test [1], in test [20], in test [3], in [6], in test [7] and in test [8] was “inactive” throughout. Also, the Potency entry in test [9], in test [11], in test [12], in test [13], in [14] and in test [15] was “inactive” throughout. For the same molecule, the Potency result in test [16], in test [17], in [18] and in test [19] was “inactive” in each case. Further, in test [4], the Potency was 12.6 µM (active).
